# This is a sample that favours compounds with a hit; in the whole collection about 2.9% have one here.
# PAFAH1B3 FP inh – inhibitors of human PAFAH1B3. Q15102. inhibition, % at 3.39 µM. AID 492972. 340,000 tested, 0.28% active. recombinant PAFAH1B3, FP-rhodamine probe, fluorescence polarization;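 active = inhibition above the screen-wide average of all tested compounds plus 3 SD, cut at about 25% in these data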;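 note: 0% = enzyme with DMSO only and 100% = wells lacking PAFAH1B3 protein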
# Target sequence (Q15102 whole entry, looked up): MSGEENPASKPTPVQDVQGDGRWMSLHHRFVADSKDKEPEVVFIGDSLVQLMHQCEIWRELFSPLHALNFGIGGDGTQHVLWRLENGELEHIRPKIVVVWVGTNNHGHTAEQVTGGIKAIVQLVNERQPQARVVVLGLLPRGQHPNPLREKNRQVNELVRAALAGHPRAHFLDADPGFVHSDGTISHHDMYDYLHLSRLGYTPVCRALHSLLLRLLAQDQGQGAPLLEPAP
# ZTA counter – ZTA (EBV) inhibition in EBNA-1 counter-screen; P03206; ZTA-DNA binding, fluorescence polarization; inhibition, % at 11 µM; 320,000 tested, 0.15% active; AID 2234; in the data active = inhibition above about 33%
# Target sequence (P03206 whole entry, looked up): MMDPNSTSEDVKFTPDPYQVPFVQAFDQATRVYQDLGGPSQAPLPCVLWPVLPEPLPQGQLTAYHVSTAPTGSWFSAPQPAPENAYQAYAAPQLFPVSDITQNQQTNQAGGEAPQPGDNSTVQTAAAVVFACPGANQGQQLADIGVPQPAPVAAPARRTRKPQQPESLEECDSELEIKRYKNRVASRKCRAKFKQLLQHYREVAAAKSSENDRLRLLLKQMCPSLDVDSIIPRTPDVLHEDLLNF
# pPAFAH FP inh – pPAFAH (human) enzyme inhibition; Q13093; inhibition, % at 3.39 µM; 330,000 tested, 1.5% active; recombinant pPAFAH, FP-rhodamine probe fluorescence polarization;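 active = inhibition above the mean inhibition across the screen plus 3 SD, cut at about 25% in these data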;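 note: inhibitors block binding of the rhodamine activity-based probe so polarization drops; 0% = enzyme with DMSO and 100% = wells lacking pPAFAH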
# EBNA-1 inh – blocks EBNA-1 binding to DNA; AID 1950; inhibition, % at 14.8 µM; 300,000 tested, 0.34% active; EBNA-1 DNA binding, fluorescence polarization; in the data active = inhibition above about 28%
# PAFAH1B2 FP inh – PAFAH1B2 (human) inhibition; 340,000 tested, 1.2% active; AID 492953; inhibition, % at 3.39 µM; recombinant PAFAH1B2, FP-rhodamine activity probe, fluorescence polarization;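 active = inhibition above the mean of all tested compounds plus 3 SD, cut at about 24% in these data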;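 note: 0% = enzyme with DMSO and 100% = wells lacking PAFAH1B2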
# PAFAH2 inh – inhibitors of human PAFAH2; recombinant PAFAH2, FP-rhodamine activity probe, fluorescence polarization; inhibition, % at 3.39 µM; 340,000 tested, 0.99% active; AID 492956;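 active = inhibition above the mean over all tested compounds plus 3 SD, cut at about 30% in these data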;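 note: inhibitors block probe labeling of enzyme so polarization drops; 0% = enzyme with DMSO and 100% = wells lacking PAFAH2 protein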
# EBNA-1 confirm – EBNA-1 (EBV) inhibition, confirmation. shares compounds with EBNA-1 inh. Recombinant EBNA-1 DBD, Cy5-DNA fluorescence polarization. inhibition, % at 14.8 µM. 830 tested, 35% active;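 active = mean inhibition across replicates above a set limit taken from the earlier primary screen, cut at about 28% in these data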;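 note: plate controls were EBNA-1 protein with DMSO for no effect and wells lacking EBNA-1 for full effect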
# ZTA DNA inh trip – ZTA (EBV) inhibition, triplicate counter-screen. shares compounds with EBNA-1 inh. Zta-ZRE DNA binding, Cy5 fluorescence polarization. inhibition, % at 11.1 µM. 830 tested, under 10 active;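 active = mean inhibition over triplicates above a set limit taken from the primary EBNA-1 screen, cut at about 37% in these data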;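 note: purified full length Zta protein with Cy5 labeled ZRE DNA probe; 0% = Zta with DMSO and 100% = wells lacking Zta protein; inhibitors lower polarization by freeing the labeled DNA probe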
# The depositor's hits bear a star; . = no result given.
SMILES,PAFAH1B3 FP inh,ZTA counter,pPAFAH FP inh,EBNA-1 inh,PAFAH1B2 FP inh,PAFAH2 inh,EBNA-1 confirm,ZTA DNA inh trip
Cc1cc(C(=O)OCC(=O)c2c(N)n(C)c(=O)n(C)c2=O)c(C)n1-c1ccccc1,3,-3,1,41*,2,4,82*,8
O=C(NCc1cccs1)C1CCC(CNS(=O)(=O)c2ccc(Br)s2)CC1 (centres undefined),6,-8,5,4,8,11,.,.
CCOc1cc(C(=O)OCC(=O)c2c(N)n(C)c(=O)n(C)c2=O)cc(OCC)c1OCC,2,-1,2,76*,-2,-1,61*,1
NC(=O)c1ccccc1NC(=O)Nc1ccc(F)c(Cl)c1,2,11,4,11,6,6,.,.
O=C(NCCc1c[nH]c2ccccc12)C(=O)Nc1ccccc1,-3,5,3,35*,-4,2,2,-8
CCCCCOc1ccc(NC2=CC(=O)CCC2)cc1,5,0,8,-16,1,8,.,.
CCOC(=O)c1sc(N2C(=O)C(O)=C(C(=O)c3ccc(C)o3)C2c2cccc([N+](=O)[O-])c2)nc1C (centres undefined),11,23,13,33*,3,47*,17,-20
O=C(Nc1cccc(NC(=O)c2ccc(F)cc2)c1)c1ccc(F)cc1,10,8,3,28*,2,-3,10,2
CCCCn1c(N)c(N(CCC(C)C)C(=O)c2cc(-c3ccco3)nc3ccccc23)c(=O)[nH]c1=O,3,-3,15,51*,-3,8,-16,3
CCC(=O)Nc1ccc(N2CCOCC2)c(S(=O)(=O)Nc2ccc(OC)cc2)c1,10,3,2,4,4,-4,.,.
O=C(Nc1cccc(F)c1)c1cc(S(=O)(=O)N2CCOCC2)cs1,11,6,1,9,6,-6,.,.
COC(=O)c1cc(C(=O)c2cccc(Cl)c2Cl)cn1C,5,-14,25*,2,2,10,.,.
COc1cc(C(=O)OCC(=O)N2CCOCC2)c([N+](=O)[O-])cc1OC,-3,-16,6,2,-4,2,.,.
CCS(=O)(=O)c1ccc(N=Nc2ccc(O)c3ncccc23)c(OC)c1,11,.,.,.,6,3,.,.
COC(=O)c1ccc(NC(=O)Cn2c(-c3nonc3N)nc3ccccc32)cc1,-6,21,-1,10,-1,-8,.,.
Cc1cc(C(=O)N/N=C/c2ccc(-c3cccc(Br)c3)o2)n[nH]1,.,-1,-1,35*,.,.,16,17
O=c1ccc(-c2ccccc2)no1,-1,7,5,-5,5,5,.,.
COc1ccccc1NC(=O)Cn1c2ccccc2c2nc3n(c(=O)c21)CCS3,0,-15,-8,44*,1,-5,0,-8
COC(=O)c1ccc2c(=O)[nH]c(CSc3nc(-c4ccc(F)cc4)cs3)nc2c1,3,-17,1,60*,-5,-16,34*,12
S=C(NCc1ccco1)Nc1ccc(Cl)cc1,8,-8,2,31*,0,1,-4,0
COCCCNC(=S)Nc1ccc(CC(=O)O)cc1,-3,-1,1,11,-1,2,.,.
COC(=O)C1CSC(C(=O)OC)N1C(=O)Nc1ccccc1 (centres undefined),-2,8,0,55*,1,4,-10,-3
COc1cccc(CC(=O)OCC(=O)NCCc2ccc(F)cc2)c1,-3,11,7,.,7,5,.,.
Cc1ccc(NC2=C/C(=N/S(=O)(=O)c3cccs3)c3ccccc3C2=O)cc1C,10,6,-2,-10,-3,1,.,.
Cc1cc(/C=C2\SC(=S)N(C)C2=O)c(C)n1-c1ccccc1O,-7,16,1,35*,-2,-14,43*,-5
SMILES,PAFAH1B3 FP inh,ZTA counter,pPAFAH FP inh,EBNA-1 inh,PAFAH1B2 FP inh,PAFAH2 inh,EBNA-1 confirm,ZTA DNA inh trip
COc1cccc(C(=O)N2CCN(Cc3ccc(OC)cc3OC)CC2)c1,5,-5,2,-5,7,4,.,.
O=c1c2ccccc2nnn1CSc1nnc(Nc2ccccc2)s1,3,5,6,36*,0,-5,13,16
CC1CCCC(C)N1S(=O)(=O)c1ccc(NC(=O)CCn2cnc3ccccc3c2=O)cc1 (centres undefined),6,-9,-1,48*,4,0,52*,2
CCN(CC(=O)NCc1ccc(Cl)cc1)C(=O)COc1ccc(Cl)cc1Br,-4,-6,3,-17,11,4,.,.
O=C(Nc1ccc(Oc2ccccc2)cc1)C1CCN(c2ncccn2)CC1,-3,11,3,39*,6,0,-1,5
Cc1cc(NC(=O)CSc2nc(-c3ccc(F)cc3)cs2)no1,10,-3,-4,44*,1,-2,13,4
Cc1ccc(OC(C)C(=O)Nc2ccc(S(=O)(=O)Nc3cc(C)on3)cc2)cc1 (centres undefined),1,-1,-1,-6,3,7,.,.
COc1ccc(C(NC(=O)/C=C\c2ccco2)c2ccc(OC)c(OC)c2)cc1 (centres undefined),2,-5,5,39*,3,1,1,16
COc1cccc(/C=N/NC(=O)C(=O)Nc2ccccc2OC(F)(F)C(F)F)c1,-3,13,2,30*,3,-5,24,5
Cc1cccc(NC(=O)CN2C(=O)N/C(=C\c3ccc(N4CCOCC4)cc3)C2=O)c1,3,12,9,34*,5,5,11,10
Cc1ccc2nc(NCC(N)=O)nc(-c3ccccc3)c2c1,.,-5,8,-10,.,.,.,.
Cc1ccc2nc3c(c(C(=O)OC4CCOC4=O)c2c1)CCCC3 (centres undefined),13,0,2,30*,7,-3,6,6
CC(C1CCN(Cc2cn(C)nc2-c2cccc(Cl)c2)CC1)N1CCOCC1 (centres undefined),2,-3,3,5,5,4,.,.
Cc1nn(-c2ccccc2)c2sc(C(=O)OCn3nnc4ccccc4c3=O)cc12,-4,-23,2,35*,-5,4,-3,-4
COCCCNC(=O)c1c(N)n(-c2ccc(S(N)(=O)=O)cc2)c2nc3ccccc3nc12,0,25,5,113*,0,5,65*,-13
